# According to the supplement of paper PMC8728848:
# Only a selection was taken, and the strongest signals are over-represented in it overall.
# What was measured:
# Assay in all cases: glycan array binding signal (z-score within array); higher = stronger binding
# Settings in all cases: glycan notation: IUPAC condensed, linker removed
# [1] = biological target: Fuc(a1-2)Gal(b1-3)GalNAc(a1-3)[Fuc(a1-2)]Gal(b1-4)GlcNAc
# Outline: (§1)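 The binding signal is a Z-score computed within each array and averaged over linkers. Arrays of the same protein sequence at different concentrations or buffers were also averaged together. Data originate from 3228 arrays in the Consortium for Functional Glycomics database, kept only where the protein sequence was available.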
# [2] = biological target: Fuc(a1-2)Gal(b1-3)[Fuc(a1-4)]GlcNAc(b1-2)Man(a1-3)[Fuc(a1-2)Gal(b1-3)[Fuc(a1-4)]GlcNAc(b1-2)Man(a1-3)]Man(b1-4)GlcNAc(b1-4)GlcNAc
# Outline: as §1
# [3] = biological target: Fuc(a1-2)Gal(b1-3)[Fuc(a1-4)]GlcNAc(b1-3)[Gal(b1-4)GlcNAc(b1-6)]Gal(b1-4)Glc
# Outline: as §1
# [4] = biological target: Fuc(a1-2)Gal(b1-4)Fuc(a1-3)]GlcNAc(b1-2)Man(a1-3)[Fuc(a1-2)Gal(b1-4)[Fuc(a1-3)]GlcNAc(b1-2)Man(a1-6)]Man(b1-4)GlcNAc(b1-4)GlcNAc
# Outline: as §1
# [5] = biological target: Fuc(a1-2)Gal(b1-4)GlcNAc(b1-2)Man(a1-3)[Fuc(a1-2)Gal(b1-4)GlcNAc(b1-2)Man(a1-6)]Man(b1-4)GlcNAc(b1-4)GlcNAc
# Outline: as §1
# [6] = biological target: Fuc(a1-2)[Gal(a1-3)]Gal(b1-3)GlcNAc
# Outline: as §1
# [7] = biological target: Fuc(a1-2)[Gal(a1-3)]Gal(b1-4)GlcNAc(b1-3)GalNAc
# Outline: as §1
# [8] = biological target: Fuc(a1-2)[GalNAc(a1-3)]Gal(b1-3)GlcNAc(b1-3)GalNAc
# Outline: as §1
# [9] = biological target: Fuc(a1-3)[Gal(b1-4)]Glc6S
# Outline: as §1
# [10] = biological target: Fuc(a1-3)[Gal(b1-4)]GlcNAc(b1-6)GalNAc
# Outline: as §1
# Fuc(b1-3)GlcNAc = biological target: Fuc(b1-3)GlcNAc
# Outline: as §1
# Gal(a1-2)Gal = biological target: Gal(a1-2)Gal
# Outline: as §1
# Gal(a1-3)Gal = biological target: Gal(a1-3)Gal
# Outline: as §1
# Gal(a1-3)Gal(b1-3)GlcNAc = biological target: Gal(a1-3)Gal(b1-3)GlcNAc
# Outline: as §1
# Gal(a1-3)Gal(b1-4)Glc = biological target: Gal(a1-3)Gal(b1-4)Glc
# Outline: as §1
# [11] = biological target: Gal(a1-3)Gal(b1-4)GlcNAc(b1-2)Man(a1-3)[Gal(a1-3)Gal(b1-4)GlcNAc(b1-2)Man(a1-6)]Man(b1-4)GlcNAc(b1-4)GlcNAc
# Outline: as §1
# Gal(a1-4)GlcNAc = biological target: Gal(a1-4)GlcNAc
# Outline: as §1
# [12] = biological target: Gal(b1-3)GalNAc(b1-4)[Neu5Ac(a2-3)]Gal(b1-4)Glc
# Outline: as §1
# [13] = biological target: Gal(b1-3)GlcNAc(b1-2)Man(a1-3)[GlcNAc(b1-4)][Gal(b1-3)GlcNAc(b1-2)Man(a1-6)]Man(b1-4)GlcNAc(b1-4)GlcNAc
# Outline: as §1
# [14] = biological target: Gal(b1-3)GlcNAc(b1-3)GalNAc
# Outline: as §1
# [15] = biological target: Gal(b1-3)[Fuc(a1-4)]GlcNAc(b1-2)Man
# Outline: as §1
# [16] = biological target: Gal(b1-3)[Fuc(a1-4)]GlcNAc(b1-2)Man(a1-3)[Gal(b1-3)[Fuc(a1-4)]GlcNAc(b1-2)Man(a1-6)]Man(b1-4)GlcNAc(b1-4)[Fuc(a1-6)]GlcNAc
# Outline: as §1
# [17] = biological target: Gal(b1-3)[GlcNAc(b1-6)]GalNAc
# Outline: as §1
# [18] = biological target: Gal(b1-4)GlcNAc(b1-2)Man(a1-3)[Gal(b1-4)GlcNAc(b1-2)Man(a1-6)][GlcNAc(b1-4)]Man(b1-4)GlcNAc(b1-4)[Fuc(a1-6)]GlcNAc
# Outline: as §1
# [19] = biological target: Gal(b1-4)GlcNAc(b1-2)Man(a1-6)Man(b1-4)GlcNAc(b1-4)GlcNAc
# Outline: as §1
# [20] = biological target: Gal(b1-4)GlcNAc(b1-2)[Gal(b1-4)GlcNAc(b1-6)]Man(a1-6)[GlcNAc(b1-4)][Gal(b1-4)GlcNAc(b1-2)[Gal(b1-4)GlcNAc(b1-4)]Man(a1-3)]Man(b1-4)GlcNAc(b1-4)[Fuc(a1-6)]GlcNAc
# Outline: as §1
# [21] = biological target: Gal(b1-4)GlcNAc(b1-3)Gal(b1-3)GalNAc
# Outline: as §1
# [22] = biological target: Gal(b1-4)GlcNAc(b1-3)Gal(b1-3)GlcNAc
# Outline: as §1
# [23] = biological target: Gal(b1-4)GlcNAc(b1-3)Gal(b1-4)GlcNAc(b1-3)Gal(b1-4)GlcNAc(b1-3)Gal(b1-4)GlcNAc(b1-2)[Gal(b1-4)GlcNAc(b1-3)Gal(b1-4)GlcNAc(b1-3)Gal(b1-4)GlcNAc(b1-3)Gal(b1-4)GlcNAc(b1-6)]Man(a1-6)[Gal(b1-4)GlcNAc(b1-3)Gal(b1-4)GlcNAc(b1-3)Gal(b1-4)GlcNAc(b1-3)Gal(b1-4)GlcNAc(b1-2)Man(a1-3)]Man(b1-4)GlcNAc(b1-4)[Fuc(a1-6)]GlcNAc
# Outline: as §1
# [24] = biological target: Gal(b1-4)GlcNAc(b1-3)Gal(b1-4)GlcNAc(b1-3)GalNAc
# Outline: as §1
binder,measurement,setting,value
"AT1G80310(18) (Arabidopsis thaliana), Q0WP36 (protein) METTTTPLLPGDRSRCGWLRRRLRLKNPLSSELSGAVGDLGTFIPIVLTLTLVSNLDLSTTLIFTGFYNIATGLLFDIPMPVQPMKSIAAVAVSESPHLTPSQIAAAGASTAATLLLLGATGAMSFLYNIIPLPVVRGVQLSQGLQFAFTAIKYVRFNYDTATLKPSSSPRIWLGLDGLILALAALLFIILSTGSGNDREAEDGDLAETSSNESQSRRRRLRLLSSIPSALIVFALGLVLCFIRDPSIFKDLKFGPSKFHILRISWDDWKIGFLRAAIPQIPLSVLNSVIAVCKLSNDLFDKELSATTVSISVGVMNLIGCWFGAMPVCHGAGGLAGQYRFGARSGLSVIFLGIGKLIVGLVFGNSFVRILSQFPIGILGVLLLFAGIELAMASKDMNSKEDSFIMLVCAAVSMTGSSAALGFGCGVVLYLLLKLRTLDCSSVTLFSRSSDESQVDSEAAPRDV",glycan array binding signal (z-score),[1],-0.505
same,glycan array binding signal (z-score),[2],-0.097
same,glycan array binding signal (z-score),[3],-0.71
same,glycan array binding signal (z-score),[4],4.04
same,glycan array binding signal (z-score),[5],3.83
same,glycan array binding signal (z-score),[6],2.6
same,glycan array binding signal (z-score),[7],-1.01
same,glycan array binding signal (z-score),[8],0.205
same,glycan array binding signal (z-score),[9],1.38
same,glycan array binding signal (z-score),[10],0.051
same,glycan array binding signal (z-score),Fuc(b1-3)GlcNAc,-0.095
same,glycan array binding signal (z-score),Gal(a1-2)Gal,0.558
same,glycan array binding signal (z-score),Gal(a1-3)Gal,3.63
same,glycan array binding signal (z-score),Gal(a1-3)Gal(b1-3)GlcNAc,3.82
same,glycan array binding signal (z-score),Gal(a1-3)Gal(b1-4)Glc,-0.294
same,glycan array binding signal (z-score),[11],-0.855
same,glycan array binding signal (z-score),Gal(a1-4)GlcNAc,0.748
same,glycan array binding signal (z-score),[12],-0.754
same,glycan array binding signal (z-score),[13],1.46
same,glycan array binding signal (z-score),[14],0.082
same,glycan array binding signal (z-score),[15],2.96
same,glycan array binding signal (z-score),[16],-0.645
same,glycan array binding signal (z-score),[17],0.239
same,glycan array binding signal (z-score),[18],4.28
same,glycan array binding signal (z-score),[19],-0.165
same,glycan array binding signal (z-score),[20],2.65
same,glycan array binding signal (z-score),[21],-0.393
same,glycan array binding signal (z-score),[22],1.15
same,glycan array binding signal (z-score),[23],-0.802
same,glycan array binding signal (z-score),[24],-0.75
